Measurements from PubChem BioAssay AID1159580 (chemical genetic matrix, 2015).
About 2,000 (36%) of roughly 5,500 compounds were called active. Inconclusive results (about 18%) are left out. Rule as the data show it: active = normalized growth mostly below about 0.91 (no sharp cut-off); inconclusive = no clear call, values can overlap the other calls; inactive = mostly above about 0.92. Some of the results follow.

Experiment: chemical genetic growth profiling, strain panel (AID 1159580);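 also: tested at 20 µM; growth read once vehicle control cultures reached saturation at 30 °C; 1 = growth at the plate median or of vehicle wells; lower values mean less growth of the strain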
Settings: S. cerevisiae deletion strains, growth OD

Measured: normalized growth

C[C@]12CC[C@@H]3c4ccc(O)cc4CC[C@H]3[C@@H]1CCC2=O
inactive: locus YAL040C, strain CLN3, active compounds read low 0.996 | locus YCL061C, strain MRC1 (second series), active compounds read low 1.01 | locus YDR150W, strain NUM1, active compounds read low 1 | locus YDR363W, strain ESC2, active compounds read low 1 | locus YER002W, strain NOP16, active compounds read low 0.995 | locus YMR263W, strain SAP30, active compounds read low 1 | locus YMR307W, strain GAS1, active compounds read low 1 | locus YNL175C, strain NOP13, active compounds read low 0.985 | locus YNL197C, strain WHI3, active compounds read low 1 | locus YNL224C, strain SQS1, active compounds read low 1 | locus YNL322C, strain KRE1, active compounds read low 0.987 | locus YOR083W, strain WHI5 (second series), active compounds read low 0.905 | locus YPL241C, strain CIN2, active compounds read low 1
